Inhibition data for 89 compounds are collected here from PubChem BioAssay AID492956 (The Scripps Research Institute Molecular Screening Center, 2010).

The campaign covered roughly 340,000 compounds. About 3,300 (0.97%) were called active. For the sample, actives were picked, then their nearest neighbours and some compounds at random. A number with no mark means an inactive call.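 How the source made its calls: active means inhibition above the mean over all tested compounds plus 3 SD (cut at about 30% in these data); inactive means the rest.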

In general, inhibition refers to the drop in the measured response relative to a control, in per cent.

The experiment addresses Platelet-activating factor acetylhydrolase 2, cytoplasmic (Homo sapiens) (UniProt Q99487). Description: PAFAH2 enzyme inhibitors, primary screen, biochemical, fluorescence polarization, human (AID 492956).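 Further: inhibitors block probe labeling of enzyme so polarization drops; 0% = enzyme with DMSO and 100% = wells lacking PAFAH2 protein.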 The note with it: recombinant PAFAH2, FP-rhodamine activity probe, at 3.39 µM, stronger effect = higher value. A general note: In fluorescence polarisation assays a small probe gives low polarisation when free and higher when bound to something large.
`Cc1ccc(NC(=O)C2CC2)cc1S(=O)(=O)N1CCOCC1`: the inhibition is -3.1%. The same measure for `Cc1cc(C(=O)N2CCN(c3ccccn3)CC2)c(C)o1`: -1.14%. Under `COc1ccc(F)cc1C(=O)COC(=O)c1n[nH]c(=O)c2ccccc12` stands 0.13%. Take `NC(=O)CSC1=Nc2ccccc2C2=NC(CCC(=O)NCc3ccc(F)cc3)C(=O)N12` (centres undefined): the inhibition was 1.37%.

For `C=CCNC(=O)c1sc(SC)cc1-c1ccc(Cl)cc1`, the inhibition is 2.46%. For the compound `Clc1c(OCCCn2ccnc2)ccc2ccccc12`, the inhibition was 0.49%.

Turning to `CN(CC(=O)Nc1cccc(F)c1)C(=O)CC1CCCC1`, the inhibition is 0.25%. As for `Cc1oc2cc(Br)c(O)c(Br)c2c1C(=O)c1ccccc1`, the inhibition is 59.6% (active). Under `O=C(NCCC(=O)N1O[C@@H]2C=C[C@H]1C2)OCC1c2ccccc2-c2ccccc21` stands 2.94%; under `CC(C)Cc1nnc(NC(=O)CCC(=O)Nc2ccc3cn[nH]c3c2)s1`, 1.65%. The same measure for `Cc1nnsc1C(=O)NCc1c(F)cccc1Cl`: 2.19%. The same measure for `O=C(CN1CCc2ccccc2C1)Nc1cccc(S(=O)(=O)N2CCOCC2)c1`: 5.27%. Take `COCCNC(=O)c1snc2ccc(Cl)cc12`: the inhibition was -2.13%.

`O=C(NC(=O)c1ccccc1N1CCCCC1)Nc1ccc(Br)cc1`: the inhibition is -2.91%. Under `O=C(COC(=O)C12CC3CC(CC(O)(C3)C1)C2)NC12CC3CC(CC(C3)C1)C2` stands 75.8% (active).

As for `O=C(COC(=O)CCc1ccc(S(=O)(=O)N2CCOCC2)cc1)Nc1cccc(Cl)c1`, the inhibition was 0.83%.

For the compound `C/C=C/C=C/C(=O)OCC(=O)Nc1ccc(Cl)cc1`, the inhibition is 86.5% (active). For `COc1cccc(NC(=O)COC(=O)/C=C/c2ccco2)c1`, the inhibition is 71.4% (active).

For the compound `Cc1c(Br)cc(C(=O)N2CCCCCC2)c(C)c1C`, the inhibition was 1.14%. The same measure for `O=C(COC(=O)c1cccc(Cl)c1)NC1CCCCCCC1`: 82.5% (active); for `CCn1c(/C=N/NC(=O)c2ccc(OC)cc2)nc2ccccc21`: 41.7% (active); for `O=C(COC(=O)COc1ccccc1F)Nc1cccc(S(=O)(=O)N2CCCCC2)c1`: -7.67%. The same measure for `COc1ccc(N(Cc2cc3ccc(C)cc3[nH]c2=O)S(=O)(=O)c2ccccc2)cc1`: 1.35%; for `Cc1cccc(CN2CCN(Cc3cnn(-c4ccccc4F)c3)CC2CCO)n1` (centres undefined): -6.68%; for `O=C(COc1ccccc1)Nc1ccc(F)cc1`: -4.21%. Under `O=C(COC(=O)c1ccc([N+](=O)[O-])o1)NC12CC3CC(CC(C3)C1)C2` stands 59.8% (active); under `COc1ccc(S(=O)(=O)N2CCOCC2)cc1NC(=O)CSc1cc(C)ccc1C`, 2.32%; under `O=C(Cc1ccc([N+](=O)[O-])cc1)Nc1ccc(C(=O)N2CCOCC2)cc1`, 1.43%.

With `CCc1ccc(N2CC(O)=C(c3nc4ccccc4c(=O)[nH]3)C2=N)cc1`, the inhibition is -1.39%. On to `O=c1cccc(-c2ccc(Br)cc2)o1`, for which the inhibition is 1.7%. The same measure for `COc1cccc(/C=N/Nc2ccc(S(=O)(=O)Nc3ccccc3C(=O)O)cc2[N+](=O)[O-])c1O`: 27.3%; for `Cc1[nH]c(C)c(S(=O)(=O)N2CCN(c3cccc(C(F)(F)F)c3)CC2)c1C(=O)N1CCCCC1`: 8.89%. The same measure for `O=C(COC(=O)CCCN1C(=O)c2cccc3cccc(c23)C1=O)NC1CCS(=O)(=O)C1` (centres undefined): 3.81%; for `Cc1ccc(NC(=O)COC(=O)C2CC2)cc1S(=O)(=O)N1CCOCC1`: 77.5% (active); for `C=CCn1c(=S)[nH]c2nc3c(cc2c1=O)COC(C)(C)C3`: 6.59%. The same measure for `CC(N=Cc1nc(-c2ccccc2)oc1O)c1ccccc1` (centres undefined): 21%; for `COc1ccc(NC(=O)CC(NC(C)c2ccccc2)C(=O)O)cc1` (centres undefined): 35.8% (active); for `CCC(C)c1ccc(NC(=S)N2CCCC2)cc1` (centres undefined): -2.78%.

On to `O=C(NCN1CCN(CCO)CC1)c1cnccn1`, for which the inhibition was -3.5%.

For `C/C(=N/Nc1nc(-c2ccccc2)c(CC(=O)O)s1)c1ccccc1`, the inhibition was 0.51%. Under `O=C(NCc1cc(C(F)(F)F)cc(C(F)(F)F)c1)C1CC(c2cccc(F)c2)=NO1` (centres undefined) stands 6.39%.

As for `O=C1CCc2cc(S(=O)(=O)N3CCC(C(=O)NCc4ccccc4Cl)CC3)ccc2N1`, the inhibition was 7.4%.

In the case of `O=[N+]([O-])c1ccc(N2CCOCC2)cc1`, the inhibition was 6.57%.

Regarding `CCCCN1C(=O)CCC(C(=O)O)C1c1ccc(OC)cc1` (centres undefined), the inhibition is -2.61%. For the compound `CCCC(=O)N1CCC(CCC(=O)NC2CC2)CC1`, the inhibition was 2.54%. Under `O=C(NCc1ccco1)/C(=C/c1cccc([N+](=O)[O-])c1)NC(=O)c1ccco1` stands -0.82%; under `CS(=O)(=O)c1ccc(Cl)c(NC(=O)COC(=O)c2cccc(S(=O)(=O)N3CCCC3)c2)c1`, 32.3% (active). Consider `CNC(=O)c1sc(NCc2ccccc2OC)nc1C`, for which the inhibition is -0.38%. Under `O=C(O)c1ccccc1N=N/C(=N/Nc1cc(S(=O)(=O)O)ccc1O)c1ccccc1` stands 50.6% (active).

With `O=C(COC(=O)CNC(=O)C1CCCCC1)Nc1cccc(F)c1`, the inhibition is -0.43%. Consider `C=CCOc1ccc(/C=C/C(=O)OCC(=O)NC(C)c2ccc(F)cc2)cc1` (centres undefined), for which the inhibition is 33.1% (active).

On to `CN(C)S(=O)(=O)c1cccc(NC(=O)COC(=O)c2cc(=O)[nH]c(=O)[nH]2)c1`, for which the inhibition is 0.25%. `Cc1cc(C)n(CC(C)NCc2c(C(=O)N3CCOCC3)nc3c(C)cccn23)n1` (centres undefined): the inhibition is -0.83%. The same measure for `CC(C)(C)NC(=O)c1cccc(NC(=O)Cc2ccc(Br)cc2)c1`: -0.14%.

Regarding `Cc1ccc(-n2nc(N)c3c(=O)oc(N(C)C)nc32)cc1`, the inhibition was 55.9% (active). As for `COCCCNC(=O)c1c(F)c(F)c(F)c(F)c1F`, the inhibition is -4.37%. The same measure for `Cc1ccc(OCC(=O)N2CCN(S(=O)(=O)c3ccc(Cl)s3)CC2)cc1C`: 6.03%. The same measure for `O=C(CNC(=O)c1ccc(Cl)cc1Cl)NCC(=O)Nc1ccccc1N1CCOCC1`: 7.59%; for `Cc1cc(NC(=O)COC(=O)c2ccc(F)c(S(=O)(=O)N3CCOCC3)c2)no1`: 8.91%. The same measure for `CCOC(=O)c1c(C)[nH]c2c1-c1ccccc1C(=O)C2=O`: 53.9% (active).

As for `CC1=C(C)CC(C(=O)NNC(=O)c2ccccc2O)C(C(=O)O)C1` (centres undefined), the inhibition was -2.13%. The same measure for `CC1(C)C2CCC1(CS(=O)(=O)NCCc1c[nH]c3ccccc13)C(=O)C2` (centres undefined): 4.84%. The same measure for `NC[C@H](Cc1ccccc1)NCCc1cc(C(F)(F)F)cc(C(F)(F)F)c1`: -1.16%. Under `O=C(COC(=O)/C=C/c1ccc(Br)o1)Nc1cccc(S(=O)(=O)N2CCOCC2)c1` stands 42% (active); under `COc1cc(NC(=S)NCCSc2ccc(C)cc2)cc(OC)c1`, 5.74%; under `COc1ccc(NC(=O)CS(=O)(=O)c2ccccc2)cc1`, -6.64%.

With `COc1ccc(OC)c(/C=C/C(=O)c2ccc3c(c2)OCO3)c1`, the inhibition was 10.8%.

On to `Cc1cccc(NC(=O)/C=C/c2ccc3c(c2)OCO3)n1`, for which the inhibition is 0.78%. As for `CC(NC(=O)c1ccccc1)C(=O)OCC(=O)Nc1cccc(S(=O)(=O)N2CCCC2)c1` (centres undefined), the inhibition is 7.86%.

With `CC(=O)c1c(C)[nH]c(C(=O)OCC(=O)NCCC(C)C)c1C`, the inhibition was 30.4% (active). The same measure for `COc1cccc(CNC(=O)C2CCN(S(=O)(=O)c3cccc4cccnc34)CC2)c1`: -7.61%; for `COc1ccc(C(=O)ON=C2c3ccccc3-c3ccccc32)cc1OC`: 72.8% (active); for `COc1ccc(C(C)C)cc1S(=O)(=O)Nc1ncn[nH]1`: -3.51%. The same measure for `CCc1cc(CNC(=O)CC2C(=O)NCCN2Cc2ccccc2C(F)(F)F)on1` (centres undefined): -1.63%; for `COc1cccc(NC(=O)COC(=O)CCOc2ccccc2OC)c1`: 3.71%. The same measure for `COc1ccccc1C(=O)NC(=S)NC12CC3CC(CC(C3)C1)C2`: -0.29%; for `Cc1c(CN2CCC(CO)(CCOc3ccccc3)CC2)[nH]c2ccc(Cl)cc12`: -1.75%. With `Cc1cccc(C(=O)Nc2ccc(C(=O)N/N=C/c3cccc(C)n3)cc2)c1`, the inhibition was -6.77%. Regarding `CC(=O)Nc1ccc(C(=O)OCC(=O)Nc2ccc([N+](=O)[O-])cc2C(F)(F)F)cc1`, the inhibition is 40.5% (active). The same measure for `CC(=O)Nc1cccc(C(=O)OCC(=O)NCc2cc(C)c(O)c(C)c2)c1`: 7.09%; for `Cc1ccc(NC(=O)COC(=O)CNC(=O)c2ccc(Cl)cc2Cl)cc1S(=O)(=O)N1CCOCC1`: -3.69%. The same measure for `O=C(COC(=O)c1ccc(Cl)nc1)NCc1cccs1`: 5.5%. Turning to `CCc1ccccc1NC(=O)c1ccc2c(c1)CCN2S(C)(=O)=O`, the inhibition was 2.6%.

In the case of `C=CCNc1nnc(SCC(=O)N2CCCCC2)c2ccccc12`, the inhibition is -3.63%. Turning to `CC(=O)Nc1ccc(NC(=O)COC(=O)C2CCC(C(C)(C)C)CC2)cc1` (centres undefined), the inhibition was 2.02%. Under `COc1ccc(OC)c(-c2csc(-c3cccs3)n2)c1` stands 5.06%; under `O=[N+]([O-])c1ccc(O)c(/C=N/Nc2ccccc2[N+](=O)[O-])c1`, 51.1% (active). Under `CC(=O)c1cccc(OCC(=O)OCC(=O)Nc2cc(S(=O)(=O)N3CCCCC3)ccc2C)c1` stands 1.56%.

Turning to `CC(NC(=O)COC(=O)c1cc(=O)[nH]c2ccccc12)c1ccccc1` (centres undefined), the inhibition is 1.93%.
